What all share (experiment): NCI-60 one-dose screen, 48 h (100 = growth as untreated, 0 = no growth, -100 = all killed)
What all share (details): 10 µM unless noted

Assay [1] has as its system HCT-15 colon.
For assay [2], the system named is HT29 colon.
For assay [3], the system named is SNB-75 CNS.
The test system of assay [4] is SNB-19 CNS.
The subject of assay [5] is U251 CNS.
Assay [6] deals with PC-3 prostate.
Assay [7] deals with SK-MEL-5 melanoma.
Assay [8] deals with UACC-62 melanoma.
Assay [9] relates to LOX IMVI melanoma.
The subject of assay [10] is SK-MEL-28 melanoma.
For assay [11], the system named is SK-MEL-2 melanoma.
Assay [12] has as its system EKVX NSCLC.
Assay [13] deals with SN12C renal.
For assay [14], the system named is UO-31 renal.
In assay [15] the test system is TK-10 renal.
Assay [16] relates to ACHN renal.
In assay [17] the test system is CAKI-1 renal.
Assay [18] deals with A498 renal.
Assay [19] has as its system CCRF-CEM leukemia.
In assay [20] the test system is MOLT-4 leukemia.

The structures appear in SMILES notation. “And” between values parts separate entries of the source, which are not always exact repeats. Equal values may be shown once. The panel holds about 83,000 compounds, 20% with a hit somewhere; the sample as a whole holds those more often.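 Cell lines were cultured in 96-well plates, exposed to a single compound concentration, and assessed for percent growth 48 hours later.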 Unmarked numbers belong to inactive results. The source made the active and inactive calls. How the source made its calls: active means growth percent below 10; inactive means the rest.

Consider `Cc1cc(N2CCN(CC(=O)Nc3ccc4c(ccn4Cc4ccccc4)c3)CC2)nc(N2CCCCCC2)n1`, for which the growth was 28.2% in assay [1]; 5.17% (active) in [2]; 66.6% in assay [3]; 57.3% in assay [4]; 38.4% in [5]; 28.2% in assay [6]. Further, the growth is 49.2% in assay [7]; 43.2% in [8]; 34.9% in assay [9]; 63.4% in assay [10]; 64% in assay [11]; 57.5% in assay [12]. The growth in assay [13] is 54.8%; in [14], -1.98% (active); in assay [15] it was 73.1%; in assay [16] it was 57.5%; in assay [17] it was 31.9%; in [18], 5.69% (active). In addition, the growth was 46.2% in assay [19] and 44.3% in assay [20].

On to `COc1cc(-c2[nH]ncc2Nc2ccc(Cl)cc2)cc(OC)c1OC`, for which the growth in assay [1] is 59.7%; in assay [2], 74.2%; in assay [3], 59.8%; in assay [4], 74.2%; in assay [5], 68.9%; in assay [6] it was 59.9%. Further, the growth is 43.6% in assay [7]; 40% in [8]; 55.8% in [9]; 82.1% in assay [10]; 112% in assay [11]; 45.4% in assay [12]. For the same compound, the growth in assay [13] is 89.9%; in assay [14] it was 42.9%; in assay [15], 67.8%; in [16] it was 78.9%; in assay [17], -14.8% (active); in [18], 68.9%. In addition, the growth in assay [19] was 54.9%; in assay [20] it was 50.9%.

Regarding `Cc1cccc(-c2nnc(SCC(=O)Nc3ncc(Cc4ccccc4)s3)n2N2C(=O)CSC2=S)c1`, the growth is 78.5% in [1]; 81.2% in [2]; -7.46% (active) in assay [3]; 54.1% in assay [4]; 34.6% in assay [5]; 57.3% in [6]. For the same compound, the growth in [7] was 75.9%; in assay [8] it was 20.1%; in assay [9], 23.5%; in assay [10] it was 51.3%; in assay [11], 75.6%; in [12], 73.4%. In addition, the growth is 19.1% in assay [13]; 72.3% in assay [14]; 47.3% in assay [15]; 43.8% in assay [16]; 23.3% in assay [17]; 64.8% in [18]. In addition, the growth in assay [19] was 76.5%; in assay [20], 87.5%.

With `O=c1c(/C=C/c2ccco2)nnc2sc(Nc3ccc(Cl)cc3)nn12`, the growth in assay [1] is 108%; in [2], 93.5%; in assay [3], 79.9%; in [4], 94.2%; in assay [5] it was 108%; in assay [6] it was 92.2%. For the same compound, the growth in assay [7] was 93.5%; in assay [8], 92.4%; in assay [9], 97.6%; in [10], 108%; in assay [11], 95.6%; in assay [12], 90.9%. Besides, the growth in [13] is 107%; in assay [14] it was 79%; in assay [15], 146%; in assay [16], 98.2%; in [17], 98.5%; in [18], 108%. Moreover, the growth in [19] is 98%; in assay [20], 95.7%.

With `COc1ccc(C/C(C)=C(/c2ccc(OCCN3CCCC3)cc2)c2ccc(OC(=O)NCc3ccccc3)cc2)cc1`, the growth in [1] is 61.4%; in [2], 18.6%; in assay [3] it was 71.1%; in [4], 85.6%; in [5] it was 67.1%; in assay [6], 67.3%. Further, the growth in assay [7] was 77.8%; in assay [8] it was 84.8%; in assay [9] it was 84.4%; in [10], 84.7%; in assay [11] it was 104%; in assay [12], 87.5%. Also, the growth was 91.9% in assay [13]; 59.9% in assay [14]; 92.8% in [15]; 89.7% in assay [16]; 97.7% in assay [17]; 107% in assay [18]. In addition, the growth in assay [19] was 47.3%; in assay [20], 40%.

On to `O=[N+]([O-])c1ccc2[nH]c3nccc(NCc4cccc(Cl)c4)c3c2c1`, for which the growth in assay [1] was 83.2%; in [2] it was 76.3%; in assay [3] it was 7.78% (active); in assay [4], 53.3%; in assay [5], 43.1%; in [6], 67.5%. Besides, the growth in assay [7] is 83.7%; in assay [8], 82.2%; in [9], 81.4%; in assay [10] it was 101%; in assay [11], 93%; in assay [12] it was 50.8%. In addition, the growth in assay [13] was 86.5%; in assay [14] it was 87.2%; in assay [15], 72.8%; in [16] it was 68.2%; in [17], 60.2%; in [18], 71.4%. Further, the growth is 79.6% in assay [19] and 75.9% in assay [20].

Turning to `Nc1ccccc1SC(CC(=O)c1ccccc1)c1ccc([N+](=O)[O-])cc1` (stereo not given), the growth in assay [1] is 87.7% and 59%; in assay [2], 19.7% and 39.1%; in assay [3], 84.6% and 80.8%; in assay [4] it was 93.2% and 101%; in assay [5] it was 62.6% and 57.4%; in assay [6] it was 70.9% and 59.6%. The growth in assay [7] is 105%; in [8], 90.9% and 84.5%; in assay [9] it was 41.7% and 45.5%; in assay [10] it was 94.4% and 99.6%; in assay [11], 137% and 87.4%; in [12], 97.1%. The growth was 94% and 92.5% in [13]; 55.1% and 39.2% in [14]; 118% and 109% in assay [15]; 99.8% and 93.6% in [16]; 70.2% and 91.7% in [17]; 94.6% and 99.5% in assay [18]. For the same compound, the growth was 69.2% and 51.9% in assay [19]; 82.3% and 61.6% in assay [20].

For `Cc1ccc(/C=C2\COc3ccc(O)c(O)c3C2=O)cc1`, the growth is -16.5% (active) in [1]; 12.9% in assay [2]; 13.5% in assay [3]; 24.8% in assay [4]; -3.38% (active) in [5]; -10.4% (active) in assay [6]. Besides, the growth in assay [7] is 1.84% (active); in assay [8], -19.7% (active); in assay [9] it was -83.3% (active); in [10] it was 35.6%; in [11], 48.8%; in [12] it was 28.2%. Moreover, the growth in [13] is -77.6% (active); in assay [14], -97.3% (active); in [15], 8.12% (active); in [16], -77.6% (active); in [17], -27.6% (active); in assay [18], 6.45% (active). Besides, the figures for the growth in assay [19] and in assay [20] were 3.17% (active) and 1.48% (active), respectively.

Regarding `O=C(CCl)n1nnnc1Cc1ccccc1`, the growth in assay [1] is 102%; in assay [2], 95.6%; in assay [3], 84.9%; in assay [4], 96.4%; in assay [5] it was 90.3%; in assay [6] it was 94.7%. The growth was 109% in assay [7]; 89.5% in assay [8]; 87% in assay [9]; 110% in assay [10]; 86.9% in assay [11]; 105% in [12]. Further, the growth in assay [13] is 92.2%; in assay [14], 74.3%; in [15], 88.1%; in assay [16], 95.1%; in [17] it was 92.4%; in assay [18], 109%. In addition, the growth was 86.3% in assay [19] and 94.2% in assay [20].

For the compound `COc1ccc(Cn2cc(C(=O)Nc3cccnc3Nc3ccccc3)nn2)cc1`, the growth is 94.8% in [1]; 106% in [2]; 89.2% in assay [3]; 93.3% in assay [4]; 99.5% in [5]; 91% in assay [6]. Also, the growth in assay [7] was 90.2%; in assay [8], 83.2%; in assay [9], 92%; in assay [10], 113%; in [11], 107%; in assay [12], 92.8%. The growth is 86.5% in assay [13]; 70.9% in assay [14]; 95.1% in [15]; 105% in assay [16]; 88.4% in assay [17]; 117% in [18]. For the same compound, the growth in assay [19] was 108%; in assay [20], 93.5%.

Take `C/C=C(/C)C(=O)O[C@@H]1CC(C)(C)CC2C34OC(=O)[C@@]21CC[C@@]3(C)[C@]1(C)CCC2C(C)(C)C(=O)CC[C@]2(C)C1C[C@@H]4Cl` (stereo not given in full): the growth was 99.3% in [1]; 98% in [2]; 76% in [3]; 92% in [4]; 92.1% in assay [5]; 80.4% in [6]. Besides, the growth in assay [7] is 98.4%; in assay [8], 85.3%; in assay [9] it was 94.1%; in assay [10] it was 102%; in [11] it was 103%; in assay [12], 92%. The growth was 102% in assay [13]; 84.2% in assay [14]; 87.2% in assay [15]; 102% in assay [16]; 79.9% in [17]; 89.7% in assay [18]. The growth in [19] is 98.1%; in assay [20], 99.6%.

Regarding `COc1ccc(-c2ccc(-c3ccc(C(=N)N)cn3)o2)cc1Cl`, the growth in assay [1] is 18.7%; in assay [2], 4.81% (active); in assay [3], 89.3%; in assay [4], 40%; in [5], 0.889% (active); in assay [6] it was 46.1%. In addition, the growth in [7] is 12%; in assay [8] it was 86.5%; in [9] it was -71% (active); in [10], 70.1%; in assay [11], 83.1%; in assay [12] it was 70.4%. Besides, the growth in assay [13] is 44.5%; in [14], 52.4%; in [15], 94.4%; in assay [16], 17.3%; in [17] it was 40.2%; in [18] it was 80.5%. Also, the values for the growth in assay [19] and in assay [20] were -4.6% (active) and 10.7%, respectively.

For the compound `COc1cc(N=Nc2ccc(O)c3ncccc23)c2ncccc2c1`, the growth in assay [1] was 27.5%; in assay [2], 44.5%; in [3] it was 41.9%; in assay [4], 47.6%; in assay [5], 16.5%; in [6] it was 32.4%. The growth in assay [7] is 43.1%; in assay [8], 6.71% (active); in assay [9] it was 4.79% (active); in assay [10], 42%; in [11] it was 61.3%; in assay [12] it was 65.8%. Besides, the growth in assay [13] was 68.6%; in assay [14], 16.6%; in assay [15], 69.2%; in assay [16], 4.47% (active); in assay [17], 17.3%; in [18] it was 74.9%. Moreover, the growth in assay [19] is 5% (active); in assay [20], 6.75% (active).

As for `COc1ccc(C(=O)N/N=C/c2ccc(O)cc2O)cc1Nc1ccnc(C(F)(F)F)c1`, the growth in [1] was 40.1%; in assay [2] it was 37.4%; in assay [3], 26.4%; in [4], 34.2%; in assay [5], 28.3%; in assay [6], 64.5%. In addition, the growth was 24.2% in [7]; 1.67% (active) in assay [8]; 8.4% (active) in [9]; 42.9% in assay [10]; 61.5% in assay [11]; 26.9% in [12]. Also, the growth is 33.1% in assay [13]; 30.4% in assay [14]; 53.4% in assay [15]; 35.8% in assay [16]; 39.3% in assay [17]; 55.2% in assay [18]. Also, the growth in assay [19] was 5.69% (active); in assay [20], 23.4%.

(Values after PubChem BioAssay (NCI).)
